14 molecules from PubChem BioAssay can be followed below.

The structures appear in SMILES notation. Calls of active or inactive are those of the source.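 The calls were made as follows, unless noted: active = inhibition of the reporter signal at or above 50%; inactive = inhibition below 50%.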

The nature of experiment [1]: inhibitors of TNFa-induced NFkB p65 translocation, primary screen, imaging, HUVEC, MLSMR starter and 10KST1 sets (AID 438;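 active = inhibition above 20% together with a positive visual image hit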;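 also: compound added about 3h40 before a 20 min TNFalpha stimulation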;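 as to inhibition: signal is the nuclear over cytoplasmic p65 intensity ratio per well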). The following applies: HUVEC TNFa-induced p65 nuclear translocation; cell count: measured here: nuclei count (cytotoxicity indicator), at 2.08 µM; inhibition: at 2 µM, stronger effect = higher value, 0% TNFa-plus-vehicle, 100% no-TNFa wells.
The nature of experiment [2]: inhibitors of mutant huntingtin aggregation, primary screen, imaging, exon1htt(103Q)mCFP cells, high-content imaging (AID 483;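 active = visual image review flags a hit and inhibition of aggregation exceeds 20%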;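 also: compound exposure lasted 3 days before fixation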;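 as to nuclei count: percent of the per-plate median nuclei count of sample wells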). The following applies: exon1htt(103Q)mCFP cell line, aggregate imaging, at 2 µM; inhibition of aggregation: stronger effect = higher value; nuclei count: measured here: cell count, toxicity.
A short description of experiment [3]: inhibitors of E-selectin induction by TNFa, primary screen, imaging, HUVEC, immunofluorescence, MLSMR starter and 10KST1 sets (AID 487;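 active = visually confirmed hit in the image check and inhibition above 20%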;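 as to inhibition: signal is fraction of cell area covered by stained E-selectin grains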;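 as to nuclei count: 100% = median nuclei count of all wells on the same plate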). The following applies: HUVEC TNFalpha-induced E-selectin immunofluorescence imaging, at 2 µM; inhibition: stronger effect = higher value; nuclei count: measured here: cell number, toxicity.
In experiment [4] the target is Voltage-gated potassium channel subunit beta-2 (Rattus norvegicus) (UniProt P62483). The experiment can be described thus: KvBeta enzyme negative modulators, primary screen, biochemical, NADPH fluorescence (AID 622;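 active = fluorescence slope higher than the sample average by over 3 SD, cut at about -0.22 in these data, passing the limit was not always enough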;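 also: slope of raw intensity against log time taken from 70 to 1610 s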). As to conditions: recombinant KvBeta, 4-cyanobenzaldehyde reduction, at 10 µM, stronger effect = higher value.
The target is the same in experiment [5]. The experiment can be described thus: KvBeta positive modulators, primary screen, biochemical, NADPH fluorescence (AID 623;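 active = NADPH fluorescence slope more negative than the mean of all samples by about 3 SD, 99.7% confidence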;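 also: fluorescence intensity change per second fitted from 20 to 320 s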). The following applies: Recombinant KvBeta, NADPH fluorescence decrease slope, 10 min; at 10 µM; stronger effect = lower value.
In experiment [6] the target is Alpha-2C adrenergic receptor (Homo sapiens) (UniProt P18825). Kind of experiment: modulators of alpha2C/GIRK thallium flux, primary screen, cell-based, HEK293 alpha2C/GIRK1/2 (AID 624;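 active = fluorescence slope after compound addition differing from the mean of all screened samples at 99.7% confidence, in either direction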;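 also: slope of fluorescence ratio to pre-addition baseline per second over 15 to 24 s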). The following applies: thallium flux BTC fluorescence, at 10 µM, actives lie on both sides.
The nature of experiment [7]: inhibitors of Sendai virus-induced IRF3 signaling, primary screen, TLR/RLR signaling modifier project, cell-based, Sendai virus stimulus, luciferase, 10K MLSCN set (AID 602276;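 active = inhibition at or above 50% at 10 µM; inactive = inhibition below 50%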;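 also: firefly luciferase from ISG56 promoter only with Renilla not read in this screen; 0% = Sendai virus plus DMSO and 100% = medium plus DMSO without virus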). The following applies: HEK293 RL24 IRF3 luciferase reporter, at 10 µM, stronger effect = higher value.
Experiment [8] can be described thus: inhibitors of poly I:C-induced TLR3 signaling, primary screen, cell-based, poly I:C stimulus, luciferase, 10K MLSCN set (AID 602277). The following applies: HEK293-TLR3 RL24 IRF3 luciferase reporter, at 10 µM, stronger effect = higher value. On the technique in general: In a reporter assay the amount or activity of a reporter protein is the signal.

Alpha-2C adrenergic receptor (Homo sapiens), sequence (P18825 whole entry, looked up): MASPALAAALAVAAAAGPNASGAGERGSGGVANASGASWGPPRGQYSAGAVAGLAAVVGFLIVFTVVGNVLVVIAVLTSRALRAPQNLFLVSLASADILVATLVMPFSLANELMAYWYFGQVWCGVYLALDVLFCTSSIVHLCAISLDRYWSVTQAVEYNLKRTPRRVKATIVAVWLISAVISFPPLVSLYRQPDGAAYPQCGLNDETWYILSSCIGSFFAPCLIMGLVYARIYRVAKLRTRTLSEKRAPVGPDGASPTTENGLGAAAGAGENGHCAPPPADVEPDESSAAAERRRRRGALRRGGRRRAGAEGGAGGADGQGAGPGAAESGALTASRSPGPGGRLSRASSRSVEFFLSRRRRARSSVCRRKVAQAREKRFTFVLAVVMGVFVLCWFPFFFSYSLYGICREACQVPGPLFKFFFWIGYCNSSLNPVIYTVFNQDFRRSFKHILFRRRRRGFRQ
Voltage-gated potassium channel subunit beta-2 (Rattus norvegicus), sequence (P62483 whole entry, looked up): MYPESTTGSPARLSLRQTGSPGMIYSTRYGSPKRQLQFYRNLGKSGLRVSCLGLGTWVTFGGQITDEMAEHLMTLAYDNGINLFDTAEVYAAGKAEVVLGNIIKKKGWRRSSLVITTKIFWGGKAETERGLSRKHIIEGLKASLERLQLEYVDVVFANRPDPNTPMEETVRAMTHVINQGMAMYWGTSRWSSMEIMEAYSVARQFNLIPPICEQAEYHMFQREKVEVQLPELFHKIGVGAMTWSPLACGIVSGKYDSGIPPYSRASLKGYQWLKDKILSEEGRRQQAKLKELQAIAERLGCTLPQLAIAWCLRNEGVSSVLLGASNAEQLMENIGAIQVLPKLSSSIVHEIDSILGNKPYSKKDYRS

A word on the inhibition: it is the drop in the measured response relative to a control, in per cent. As for `COc1ccc(C2C(C(=O)N3CCCC3)c3cc(OC)c(OC)cc3C(=O)N2C)cc1` (centres undefined), the cell count in experiment [1] worked out at 583. Further, the inhibition in experiment [1] is -21.8% (inactive); in experiment [3] it was -71.5% (inactive); in experiment [7], 3.19% (inactive); in experiment [8], 12.2% (inactive). The inhibition of aggregation in experiment [2] was 7.8% (inactive). For the same molecule, the nuclei count in experiment [2] was 111%; in experiment [3] it was 115%. Also, the fluorescence slope in experiment [4] is -0.544 (inactive). For the same molecule, the NADPH fluorescence slope in experiment [5] is -5.3e-05 (inactive). In addition, the slope in experiment [6] was 0.00513 (inactive).
For `COc1cccc(-c2nc(CS(=O)CC(=O)NCCCOC(C)C)c(C)o2)c1` (centres undefined), the cell count in experiment [1] was determined as 193. Further, the inhibition in experiment [1] is -13% (inactive); in experiment [3] it was -27.1% (inactive); in experiment [7] it was 11.4% (inactive); in experiment [8], 7.08% (inactive). Also, the inhibition of aggregation in experiment [2] is 5.9% (inactive). Further, the nuclei count in experiment [2] was determined as 119%; in experiment [3], 95.8%. For the same molecule, in experiment [4], the fluorescence slope is -0.486 (inactive). Besides, in experiment [5], the NADPH fluorescence slope was -9.9e-06 (inactive). In addition, the slope in experiment [6] is 0.00479 (inactive).
On to `COc1cccc2sc(NC(=O)c3ccc(S(=O)(=O)N4CCOCC4)cc3)nc12`, for which the cell count in experiment [1] is 357. Moreover, the inhibition in experiment [1] was 0.5% (inactive); in experiment [3] it was -21% (inactive); in experiment [7], 10.2% (inactive); in experiment [8] it was 9.3% (inactive). Also, the inhibition of aggregation in experiment [2] was 8.5% (inactive). The nuclei count stood at 74.7% in experiment [2] and 104% in experiment [3]. Further, the fluorescence slope in experiment [4] is -0.289 (inactive). Further, the NADPH fluorescence slope in experiment [5] was -2.5e-05 (inactive). Also, the slope in experiment [6] is 0.00479 (inactive).
Take `Cc1ccc(CN2C(=O)CCC2C(=O)NC2CCCC2)cc1` (centres undefined): the cell count in experiment [1] amounted to 382. For the same molecule, the inhibition in experiment [1] is 1.3% (inactive); in experiment [3] it was -19% (inactive); in experiment [7] it was 12.8% (inactive); in experiment [8], 21.8% (inactive). Moreover, in experiment [2], the inhibition of aggregation was 6.6% (inactive). For the same molecule, the nuclei count in experiment [2] is 103%; in experiment [3] it was 111%. In experiment [4], the fluorescence slope was -0.589 (inactive). Moreover, in experiment [5], the NADPH fluorescence slope was -3.4e-05 (inactive). In addition, the slope in experiment [6] is 0.00496 (inactive).
For the molecule `CC(C)(C)n1nnnc1C(c1ccccc1)N1CCc2ccccc2C1` (centres undefined), the cell count in experiment [1] turned out to be 481. The inhibition in experiment [1] was 2.9% (inactive); in experiment [3] it was 11.4% (inactive); in experiment [7] it was 20.4% (inactive); in experiment [8] it was 30.1% (inactive). The inhibition of aggregation in experiment [2] was 16% (inactive). For the same molecule, the nuclei count worked out at 115% in experiment [2] and 110% in experiment [3]. For the same molecule, in experiment [4], the fluorescence slope was -0.48 (inactive). The NADPH fluorescence slope in experiment [5] is -0.000258 (inactive). Moreover, the slope in experiment [6] was 0.00496 (inactive).
On to `O=C(c1cc(S(=O)(=O)N2CCOCC2)ccc1F)N1CCCc2ccccc21`, for which, in experiment [1], the cell count is 555. The inhibition is -26.9% (inactive) in experiment [1], -44.9% (inactive) in experiment [3], 12.6% (inactive) in experiment [7] and 27.4% (inactive) in experiment [8]. In addition, in experiment [2], the inhibition of aggregation was -9.6% (inactive). Further, the nuclei count was found to be 102% in experiment [2] and 140% in experiment [3]. In addition, in experiment [4], the fluorescence slope is -0.382 (inactive). For the same molecule, in experiment [5], the NADPH fluorescence slope was -4.2e-05 (inactive). Moreover, the slope in experiment [6] was 0.00518 (inactive).
`CCCCCC1CC(CC(C)C(=O)Nc2nncs2)C(=O)O1` (centres undefined): the cell count in experiment [1] was 629. Besides, the inhibition was -7.3% (inactive) in experiment [1], -68% (inactive) in experiment [3], 11.3% (inactive) in experiment [7] and 20.7% (inactive) in experiment [8]. Moreover, the inhibition of aggregation in experiment [2] was -20.6% (inactive). In addition, the nuclei count in experiment [2] worked out at 112%; in experiment [3] it was 85.5%. Further, the fluorescence slope in experiment [4] is -0.369 (inactive). The NADPH fluorescence slope in experiment [5] is 2.3e-05 (inactive). Besides, in experiment [6], the slope was 0.00624 (inactive).
In the case of `OC(CCN1CCOCC1)(c1ccc(Cl)cc1)C1CCCCC1` (centres undefined), in experiment [1], the cell count stood at 663. For the same molecule, the inhibition in experiment [1] was -1% (inactive); in experiment [3] it was 37.9% (inactive); in experiment [7] it was -9.83% (inactive); in experiment [8], -48.9% (inactive). In addition, the inhibition of aggregation in experiment [2] is -1.2% (inactive). For the same molecule, the results for the nuclei count in experiment [2] and in experiment [3] were 48.5% and 120%, respectively. Besides, in experiment [4], the fluorescence slope was -0.588 (inactive). The NADPH fluorescence slope in experiment [5] was -2.6e-05 (inactive). In experiment [6], the slope is 0.00224 (inactive).
With `CCCCNC(=O)Cn1c(=O)n(C)c2ccccc21`, the cell count in experiment [1] worked out at 600. Also, the inhibition is 6.9% (inactive) in experiment [1], 35.9% (inactive) in experiment [3], 9.9% (inactive) in experiment [7] and 30% (inactive) in experiment [8]. The inhibition of aggregation in experiment [2] is -14.7% (inactive). Further, the nuclei count worked out at 111% in experiment [2] and 103% in experiment [3]. In experiment [4], the fluorescence slope is -0.549 (inactive). Further, the NADPH fluorescence slope in experiment [5] is -6.8e-06 (inactive). The slope in experiment [6] is 0.00707 (inactive).
As for `Cc1cc(C(=O)NCCCc2ccccc2)no1`, the cell count in experiment [1] came to 765. Moreover, the inhibition in experiment [1] was -8.2% (inactive); in experiment [3], -58% (inactive); in experiment [7], -11.5% (inactive); in experiment [8] it was -13.4% (inactive). In experiment [2], the inhibition of aggregation is 0% (inactive). Further, the figures for the nuclei count in experiment [2] and in experiment [3] were 105% and 120%, respectively. Also, the fluorescence slope in experiment [4] was -0.358 (inactive). Moreover, the NADPH fluorescence slope in experiment [5] was -1.1e-05 (inactive). The slope in experiment [6] was 0.00425 (inactive).
`CSc1nc2ccc(Nc3nc(N4CCOCC4)nc(N4CCOCC4)n3)cc2s1`: the cell count in experiment [1] came to 391. Besides, the inhibition is 4.9% (inactive) in experiment [1], 17.6% (inactive) in experiment [3], -24.9% (inactive) in experiment [7] and -49.5% (inactive) in experiment [8]. In addition, the inhibition of aggregation in experiment [2] is 6.4% (inactive). Besides, the nuclei count in experiment [2] turned out to be 106%; in experiment [3], 110%. The fluorescence slope in experiment [4] is -0.354 (inactive). Further, the NADPH fluorescence slope in experiment [5] was -2.2e-05 (inactive). The slope in experiment [6] was 0.00663 (inactive).
Turning to `COc1ccc(C(=O)NCCSc2ccccn2)cc1`, the cell count in experiment [1] worked out at 778. In addition, the inhibition in experiment [1] is 4.4% (inactive); in experiment [3], 48% (inactive); in experiment [7], -6.19% (inactive); in experiment [8], -64.3% (inactive). For the same molecule, the inhibition of aggregation in experiment [2] is 3.3% (inactive). Also, the nuclei count in experiment [2] was 101%; in experiment [3] it was 95%. Besides, in experiment [4], the fluorescence slope is -0.478 (inactive). In experiment [5], the NADPH fluorescence slope was -6.9e-05 (inactive). Further, in experiment [6], the slope was 0.00549 (inactive).
As for `O=C(Nc1ccc(Cc2ccc(NC(=O)N3CCOCC3)cc2)cc1)N1CCOCC1`, in experiment [1], the cell count was 494. The inhibition in experiment [1] was -2% (inactive); in experiment [3] it was 30.5% (inactive); in experiment [7], 0.542% (inactive); in experiment [8], -1.84% (inactive). The inhibition of aggregation in experiment [2] is 15.7% (inactive). For the same molecule, the nuclei count was determined as 61.1% in experiment [2] and 82.3% in experiment [3]. In addition, the fluorescence slope in experiment [4] was -0.416 (inactive). Besides, the NADPH fluorescence slope in experiment [5] is -2.3e-05 (inactive). In addition, the slope in experiment [6] is 0.0036 (inactive).
Turning to `Fc1cccc2sc(N3CCOCC3)nc12`, the cell count in experiment [1] was determined as 255. The inhibition in experiment [1] is -8.3% (inactive); in experiment [3] it was 6.6% (inactive); in experiment [7], -10.5% (inactive); in experiment [8] it was -45.8% (inactive). Besides, the inhibition of aggregation in experiment [2] is 16.8% (inactive). Also, the figures for the nuclei count in experiment [2] and in experiment [3] were 68.5% and 51.7%, respectively. For the same molecule, in experiment [4], the fluorescence slope is -0.387 (inactive). In experiment [5], the NADPH fluorescence slope is -3.9e-05 (inactive). In addition, the slope in experiment [6] is 0.00353 (inactive).
